Laboratory results: the supplement of paper PMC10037445
Values joined by “and” are separate entries in the source; they are usually repeats but may differ in a detail not shown here. Identical values can stand only once. Over roughly 2,900 compounds, “NF-kB SEAP reporter activity, fold change vs agonist alone” has its median near 0.99; the highest 2% begin near 2.6. What follows is part of a selection rich in the highest values, with near analogues and random picks from the rest.

Columns and labels:
RAW-Dual [1] = assay: NF-kB SEAP reporter activity, fold change vs agonist alone; higher = enhanced NF-kB activity
How it was run: (§1)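 RAW-Dual macrophages (50,000 cells/well in DMEM, 384-well plates) received 50 nL of library stock by pin tool, then a PRR agonist 1 h later, and were kept at 37 °C, 5% CO2. After 20 hours, supernatant was read for IRF by QuantiLuc luminescence and for NF-κB by QuantiBlue absorbance at 620 nm. Reporter activity is fold change over agonist-alone wells. Cytotoxic wells had IncuCyte confluency below 70% of agonist controls in both mask sets.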

RAW-Dual [2] = assay: NF-kB SEAP reporter activity, fold change vs agonist alone; cytotoxicity flag (confluency mask): not cytotoxic; higher = enhanced NF-kB activity
How it was run: as §1

RAW-Dual [3] = assay: NF-kB SEAP reporter activity, fold change vs agonist alone; cytotoxicity flag (confluency mask): cytotoxic (confluency <70% of control); higher = enhanced NF-kB activity
How it was run: as §1

[4] = library stock concentration (final ~1000-fold dilution): 10 mM, cytotoxicity flag (confluency mask): not cytotoxic, agonist: Imiquimod (TLR7) […]
[5] = library stock concentration (final ~1000-fold dilution): 10 mM, cytotoxicity flag (confluency mask): not cytotoxic, agonist: MPLA (TLR4) […]
[6] = agonist: ODN 1826 (TLR9) 0.5 ug/mL
[7] = agonist: Pam2CSK4 (TLR2/6) 0.1 ug/mL
[8] = agonist: Pam3CSK4 (TLR2/1) 0.1 ug/mL

Compound: NC(=O)c1ccc(-c2nc(-c3ccc4c(c3)OCCO4)c(-c3ccccn3)[nH]2)cc1
- NF-kB SEAP reporter activity (RAW-Dual [1]; [4]): 0.743
- NF-kB SEAP reporter activity (RAW-Dual [1]; [5]): 1.45

Compound: COc1ccc(-c2nc3cc(C4=NNC(=O)CC4C)ccc3[nH]2)cc1 (stereo not drawn) (library stock concentration (final ~1000-fold dilution): 10 mM)
- NF-kB SEAP reporter activity (RAW-Dual [2]; agonist: LPS (TLR4) 0.1 ug/mL): 1.3
- NF-kB SEAP reporter activity (RAW-Dual [2]; [6]): 2.47
- NF-kB SEAP reporter activity (RAW-Dual [2]; [7]): 1.8
- NF-kB SEAP reporter activity (RAW-Dual [2]; [8]): 1.7

Compound: COc1ccc(-c2nc3cc(C4=NNC(=O)CC4C)ccc3[nH]2)cc1 (stereo not drawn)
- NF-kB SEAP reporter activity (RAW-Dual [1]; [4]): 1.67
- NF-kB SEAP reporter activity (RAW-Dual [1]; [5]): 1.34

Compound: NC(=O)c1ccc2[nH]c(-c3ccc(Oc4ccc(Cl)cc4)cc3)nc2c1
- NF-kB SEAP reporter activity (RAW-Dual [1]; [4]): 1.47
- NF-kB SEAP reporter activity (RAW-Dual [1]; [5]): 2.09

Compound: Cl.Cl.Fc1cc(-c2cccc3ncc(-c4cnn(C5CCNCC5)c4)nc23)cc(F)c1CN1CCOCC1 (library stock concentration (final ~1000-fold dilution): 10 mM)
- NF-kB SEAP reporter activity (RAW-Dual [2]; agonist: LPS (TLR4) 0.1 ug/mL): 0.349
- NF-kB SEAP reporter activity (RAW-Dual [2]; [6]): 0.924
- NF-kB SEAP reporter activity (RAW-Dual [2]; [7]): 0.147
- NF-kB SEAP reporter activity (RAW-Dual [2]; [8]): 0.912

Compound: Cl.Cl.Fc1cc(-c2cccc3ncc(-c4cnn(C5CCNCC5)c4)nc23)cc(F)c1CN1CCOCC1
- NF-kB SEAP reporter activity (RAW-Dual [1]; [4]): 0.92
- NF-kB SEAP reporter activity (RAW-Dual [1]; [5]): 0.944

Compound: CCOC(=O)C(CCc1ccccc1)NC(C)C(=O)N1C(=O)N(C)CC1C(=O)O.Cl (stereo not drawn) (library stock concentration (final ~1000-fold dilution): 10 mM)
- NF-kB SEAP reporter activity (RAW-Dual [2]; agonist: LPS (TLR4) 0.1 ug/mL): 1.2
- NF-kB SEAP reporter activity (RAW-Dual [2]; [6]): 0.98
- NF-kB SEAP reporter activity (RAW-Dual [2]; [7]): 0.83
- NF-kB SEAP reporter activity (RAW-Dual [2]; [8]): 1.03

Compound: CCOC(=O)C(CCc1ccccc1)NC(C)C(=O)N1C(=O)N(C)CC1C(=O)O.Cl (stereo not drawn)
- NF-kB SEAP reporter activity (RAW-Dual [1]; [4]): 0.962
- NF-kB SEAP reporter activity (RAW-Dual [1]; [5]): 0.927

Compound: CCC(C)C(=O)OC1CC(C)C=C2C=CC(C)C(CCC3CC(O)CC(=O)O3)C21 (stereo not drawn)
- NF-kB SEAP reporter activity (RAW-Dual [1]; [4]): 2.54
- NF-kB SEAP reporter activity (RAW-Dual [1]; [5]): 1.94

Compound: CCC(C)(C)C(=O)OC1CC(C)C=C2C=CC(C)C(CCC3CC(O)CC(=O)O3)C21 (stereo not drawn) (library stock concentration (final ~1000-fold dilution): 10 mM)
- NF-kB SEAP reporter activity (RAW-Dual [3]; agonist: LPS (TLR4) 0.1 ug/mL): 2.35
- NF-kB SEAP reporter activity (RAW-Dual [3]; [6]): 2.44
- NF-kB SEAP reporter activity (RAW-Dual [3]; [7]): 2.12
- NF-kB SEAP reporter activity (RAW-Dual [3]; [8]): 3.35

Compound: CCC(C)C(=O)OC1CC(C)C=C2C=CC(C)C(CCC3CC(O)CC(=O)O3)C21 (stereo not drawn) (library stock concentration (final ~1000-fold dilution): 10 mM)
- NF-kB SEAP reporter activity (RAW-Dual [2]; agonist: LPS (TLR4) 0.1 ug/mL): 3.33
- NF-kB SEAP reporter activity (RAW-Dual [2]; [6]): 2.62
- NF-kB SEAP reporter activity (RAW-Dual [2]; [7]): 1.93
- NF-kB SEAP reporter activity (RAW-Dual [2]; [8]): 3.02

Compound: CCC(C)C(=O)OC1CCC=C2C=CC(C)C(CCC3CC(O)CC(=O)O3)C21 (stereo not drawn)
- NF-kB SEAP reporter activity (RAW-Dual [1]; [4]): 2.3
- NF-kB SEAP reporter activity (RAW-Dual [1]; [5]): 1.97

Compound: CCC(C)(C)C(=O)OC1CC(C)C=C2C=CC(C)C(CCC3CC(O)CC(=O)O3)C21 (stereo not drawn)
- NF-kB SEAP reporter activity (RAW-Dual [1]; library stock concentration (final ~1000-fold dilution): 10 mM, cytotoxicity flag (confluency mask): cytotoxic (confluency <70% of control), agonist: Imiquimod (TLR7) […]): 2.53
- NF-kB SEAP reporter activity (RAW-Dual [1]; library stock concentration (final ~1000-fold dilution): 10 mM, cytotoxicity flag (confluency mask): cytotoxic (confluency <70% of control), agonist: MPLA (TLR4) […]): 1.95

Compound: CCC(C)C(=O)OC1CC(O)C=C2C=CC(C)C(CCC(O)CC(O)CC(=O)O)C21 (stereo not drawn) (library stock concentration (final ~1000-fold dilution): 10 mM)
- NF-kB SEAP reporter activity (RAW-Dual [2]; agonist: LPS (TLR4) 0.1 ug/mL): 1.01 and 1.04
- NF-kB SEAP reporter activity (RAW-Dual [2]; [6]): 1 and 1.02
- NF-kB SEAP reporter activity (RAW-Dual [2]; [7]): 1.08 and 1.05
- NF-kB SEAP reporter activity (RAW-Dual [2]; [8]): 0.841 and 1.15

Compound: CCC(C)C(=O)OC1CCC=C2C=CC(C)C(CCC3CC(O)CC(=O)O3)C21 (stereo not drawn) (library stock concentration (final ~1000-fold dilution): 10 mM)
- NF-kB SEAP reporter activity (RAW-Dual [2]; agonist: LPS (TLR4) 0.1 ug/mL): 3.69
- NF-kB SEAP reporter activity (RAW-Dual [2]; [6]): 2.68
- NF-kB SEAP reporter activity (RAW-Dual [2]; [7]): 1.45
- NF-kB SEAP reporter activity (RAW-Dual [2]; [8]): 2.12

Compound: CC(C)(Cc1ccc2ccccc2c1)NCC(O)COc1cccc(Cl)c1C#N (stereo not drawn) (library stock concentration (final ~1000-fold dilution): 10 mM)
- NF-kB SEAP reporter activity (RAW-Dual [2]; agonist: LPS (TLR4) 0.1 ug/mL): 0.273
- NF-kB SEAP reporter activity (RAW-Dual [2]; [6]): 0.962
- NF-kB SEAP reporter activity (RAW-Dual [2]; [7]): 0.164
- NF-kB SEAP reporter activity (RAW-Dual [2]; [8]): 1.03

Compound: CC(C)(Cc1ccc2ccccc2c1)NCC(O)COc1cccc(Cl)c1C#N (stereo not drawn)
- NF-kB SEAP reporter activity (RAW-Dual [1]; [4]): 0.896
- NF-kB SEAP reporter activity (RAW-Dual [1]; [5]): 0.972

Compound: CCCCCCCCCC(=O)NC(Cc1c[nH]c2ccccc12)C(=O)NC(CC(N)=O)C(=O)NC(CC(=O)O)C(=O)NC1C(=O)NCC(=O)NC(CCCN)C(=O)NC(CC(=O)O)C(=O)NC(C)C(=O)NC(CC(=O)O)C(=O)NCC(=O)NC(CO)C(=O)NC(C(C)CC(=O)O)C(=O)NC(CC(=O)c2ccccc2N)C(=O)OC1C (stereo not drawn) (library stock concentration (final ~1000-fold dilution): 10 mM)
- NF-kB SEAP reporter activity (RAW-Dual [2]; agonist: LPS (TLR4) 0.1 ug/mL): 1.33
- NF-kB SEAP reporter activity (RAW-Dual [2]; [6]): 1.01
- NF-kB SEAP reporter activity (RAW-Dual [2]; [7]): 1.05
- NF-kB SEAP reporter activity (RAW-Dual [2]; [8]): 1.19

Compound: CCCCCCCCCC(=O)NC(Cc1c[nH]c2ccccc12)C(=O)NC(CC(N)=O)C(=O)NC(CC(=O)O)C(=O)NC1C(=O)NCC(=O)NC(CCCN)C(=O)NC(CC(=O)O)C(=O)NC(C)C(=O)NC(CC(=O)O)C(=O)NCC(=O)NC(CO)C(=O)NC(C(C)CC(=O)O)C(=O)NC(CC(=O)c2ccccc2N)C(=O)OC1C (stereo not drawn)
- NF-kB SEAP reporter activity (RAW-Dual [1]; [4]): 0.826
- NF-kB SEAP reporter activity (RAW-Dual [1]; [5]): 0.855

Compound: CC(=O)OC(CC=C(C)C)C1=CC(=O)c2c(O)ccc(O)c2C1=O (stereo not drawn) (library stock concentration (final ~1000-fold dilution): 2 mM)
- NF-kB SEAP reporter activity (RAW-Dual [2]; agonist: LPS (TLR4) 0.1 ug/mL): 0.479
- NF-kB SEAP reporter activity (RAW-Dual [2]; [6]): 0.647
- NF-kB SEAP reporter activity (RAW-Dual [2]; [7]): 0.257
- NF-kB SEAP reporter activity (RAW-Dual [2]; [8]): 0.408

Compound: CC(=O)OC(CC=C(C)C)C1=CC(=O)c2c(O)ccc(O)c2C1=O (stereo not drawn)
- NF-kB SEAP reporter activity (RAW-Dual [1]; library stock concentration (final ~1000-fold dilution): 2 mM, cytotoxicity flag (confluency mask): not cytotoxic, agonist: Imiquimod (TLR7) […]): 0.978
- NF-kB SEAP reporter activity (RAW-Dual [1]; library stock concentration (final ~1000-fold dilution): 2 mM, cytotoxicity flag (confluency mask): not cytotoxic, agonist: MPLA (TLR4) […]): 0.978

Compound: O=c1cc(-c2ccccc2)oc2c1ccc1ccccc12 (library stock concentration (final ~1000-fold dilution): 10 mM)
- NF-kB SEAP reporter activity (RAW-Dual [2]; agonist: LPS (TLR4) 0.1 ug/mL): 0.691
- NF-kB SEAP reporter activity (RAW-Dual [2]; [6]): 0.933
- NF-kB SEAP reporter activity (RAW-Dual [2]; [7]): 0.846
- NF-kB SEAP reporter activity (RAW-Dual [2]; [8]): 0.982

Compound: O=c1cc(-c2ccccc2)oc2c1ccc1ccccc12
- NF-kB SEAP reporter activity (RAW-Dual [1]; [5]): 1.2

Compound: C#CCNC1CCc2ccccc21 (stereo not drawn)
- NF-kB SEAP reporter activity (RAW-Dual [1]; [4]): 0.916
- NF-kB SEAP reporter activity (RAW-Dual [1]; [5]): 1.14

Compound: C#CCNC1CCc2ccccc21 (stereo not drawn) (library stock concentration (final ~1000-fold dilution): 10 mM)
- NF-kB SEAP reporter activity (RAW-Dual [2]; agonist: LPS (TLR4) 0.1 ug/mL): 1.06
- NF-kB SEAP reporter activity (RAW-Dual [2]; [6]): 0.931
- NF-kB SEAP reporter activity (RAW-Dual [2]; [7]): 1.04
- NF-kB SEAP reporter activity (RAW-Dual [2]; [8]): 1.08
